NPR1 activator: GC-A stimulated cGMP production enhancers – HEK293 GC-A cells, cGMP TR-FRET, EC30 ANP, primary screen; activation, % at 10 µM; 0% at EC30 ANP, 100% saturating ANP; Atrial natriuretic peptide receptor 1 (Homo sapiens), P16066; 0.14% of 370,000 active; in the data active means activation above about 40%
PLCb3 inh: human PLC-beta3 inhibitors, primary screen, biochemical, fluorescence; 1-phosphatidylinositol 4,5-bisphosphate phosphodiesterase beta-3 (Homo sapiens), Q01970; Purified PLC-beta3, fluorogenic substrate; inhibition, % at 12.2 µM; 0.18% of 370,000 active; AID 720704, 2013; in the data active means inhibition above about 11%;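 further: 0% = median of compound wells on plate and 100% = full blocker control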
Target sequence (Q01970 whole entry, looked up): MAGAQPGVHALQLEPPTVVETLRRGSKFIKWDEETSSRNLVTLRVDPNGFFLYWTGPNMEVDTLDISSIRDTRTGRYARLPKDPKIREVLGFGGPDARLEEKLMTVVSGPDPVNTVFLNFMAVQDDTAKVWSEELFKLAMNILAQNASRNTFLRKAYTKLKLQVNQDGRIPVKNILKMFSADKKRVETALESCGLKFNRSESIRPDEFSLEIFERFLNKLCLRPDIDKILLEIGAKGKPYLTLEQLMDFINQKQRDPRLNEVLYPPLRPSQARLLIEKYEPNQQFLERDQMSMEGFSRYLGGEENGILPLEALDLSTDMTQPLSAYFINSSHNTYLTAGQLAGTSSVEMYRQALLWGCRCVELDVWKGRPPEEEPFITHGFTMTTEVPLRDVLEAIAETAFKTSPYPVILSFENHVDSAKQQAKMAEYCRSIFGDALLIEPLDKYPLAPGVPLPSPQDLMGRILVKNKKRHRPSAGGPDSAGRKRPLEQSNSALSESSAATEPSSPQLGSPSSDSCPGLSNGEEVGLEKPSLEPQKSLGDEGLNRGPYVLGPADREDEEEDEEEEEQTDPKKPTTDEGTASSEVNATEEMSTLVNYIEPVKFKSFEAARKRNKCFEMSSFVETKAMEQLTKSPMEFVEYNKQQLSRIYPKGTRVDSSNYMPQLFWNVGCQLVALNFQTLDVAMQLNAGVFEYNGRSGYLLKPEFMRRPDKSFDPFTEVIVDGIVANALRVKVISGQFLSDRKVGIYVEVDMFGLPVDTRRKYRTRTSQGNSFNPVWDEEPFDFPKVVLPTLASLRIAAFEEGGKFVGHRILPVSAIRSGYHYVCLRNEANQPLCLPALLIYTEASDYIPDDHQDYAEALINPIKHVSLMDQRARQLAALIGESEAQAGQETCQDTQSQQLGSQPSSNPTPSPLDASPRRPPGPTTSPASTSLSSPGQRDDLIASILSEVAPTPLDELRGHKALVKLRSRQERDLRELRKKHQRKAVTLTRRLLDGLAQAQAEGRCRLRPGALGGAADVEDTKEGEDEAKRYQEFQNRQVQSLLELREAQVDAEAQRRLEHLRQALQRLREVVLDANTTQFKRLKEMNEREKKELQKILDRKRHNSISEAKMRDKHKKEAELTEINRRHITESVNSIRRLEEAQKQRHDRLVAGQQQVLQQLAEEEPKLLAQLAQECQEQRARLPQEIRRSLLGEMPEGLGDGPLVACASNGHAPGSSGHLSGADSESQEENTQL
NPR2 activator: human GC-B receptor activators, primary screen, HEK293 GC-B cells, cGMP TR-FRET, EC30 CNP; Atrial natriuretic peptide receptor 2 (Homo sapiens), P20594; 0% at EC30 CNP, 100% saturating CNP; activation, % at 10 µM; 0.11% of 370,000 active; AID 1920062, 2024;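 active means activation at 10 µM reaching about 35% in either raw or pattern-adjusted values, limit read from the data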
PLC-gamma1 inh: PLC-gamma1 enzyme inhibitors, primary screen, biochemical, fluorescence, purified enzyme | 1-phosphatidylinositol 4,5-bisphosphate phosphodiesterase gamma-1 (Homo sapiens), P19174 | fluorogenic substrate | inhibition, % at 12.2 µM | 0.84% of 370,000 active; in the data active means inhibition above about 9.5%
* hit, by the source's call. In the library only some 1.2% were active in any assay of this set; here they are far more common.

For CN(C(=O)c1cccc(NC(=O)Cc2cccc(NC(=O)C3CCN(C(=O)C4CC4)CC3)c2)c1)C1CC1 the results were NPR1 activator 2.1, PLCb3 inh 10.4, NPR2 activator -5.0 and PLC-gamma1 inh 13.1*.
Screening O=C(c1ccccc1CCc1ccccc1)N1CCN(c2ccccn2)CC1 returned NPR1 activator -1.0, PLCb3 inh 2.8, NPR2 activator -0.9 and PLC-gamma1 inh 6.0.
For O=C(COC(=O)c1cccc(S(=O)(=O)N2CCCC2)c1)Nc1ccc(Cl)cc1 the results were NPR1 activator 0.2, PLCb3 inh 2.3, NPR2 activator 97.4* and PLC-gamma1 inh -0.4.
COc1ccc(CNC(=O)C2(CC3CC(c4ccccc4)=NO3)CCN(C(=O)C3CCCC3)CC2)cc1 (stereo not drawn) was read as NPR1 activator -3.9, PLCb3 inh 3.1, NPR2 activator 3.3 and PLC-gamma1 inh 2.1.
Screening Clc1ccc(C2[C@H]3CN(Cc4ccc(-c5ccccc5)cc4)[C@H](c4ccccc4)C34CC2(c2ccccc2)C4)cn1 (stereo partly drawn) returned NPR1 activator -4.9, PLCb3 inh 1.6, NPR2 activator -7.1 and PLC-gamma1 inh 1.4.
`NC(=O)/C(=C\c1ccccc1)NC(=O)/C=C/c1ccccc1` gave NPR1 activator 2.9, PLCb3 inh 4.7, NPR2 activator 6.7 and PLC-gamma1 inh -0.5.
Screening CC(C)CCNc1nnnc2c1sc1nc(N3CCOCC3)c3c(c12)CC(C)(C)SC3 returned NPR1 activator 51.7*, PLCb3 inh -3.1, NPR2 activator 57.2* and PLC-gamma1 inh -3.2.
Screening CN(CCC(=O)c1ccccc1)CCC(=O)c1ccccc1 returned NPR1 activator 63.0*, PLCb3 inh -2.5, NPR2 activator 2.8 and PLC-gamma1 inh -3.4.
`COc1ccc(CN2CC(=O)N(c3cccc(Cl)c3)C2=S)cc1OC` gave NPR1 activator 43.8*, PLCb3 inh -1.5, NPR2 activator 2.5 and PLC-gamma1 inh 3.7.
O=C(Nc1ccc(Cn2ccnc2)cc1)c1cccc(C(F)(F)F)c1 was read as NPR1 activator 5.2, PLCb3 inh -7.6, NPR2 activator 2.5 and PLC-gamma1 inh 2.6.
For O=C(c1ccc(COc2ccc(F)cc2)o1)n1cc(Br)cn1 the results were NPR1 activator 31.4, PLCb3 inh -6.2, NPR2 activator -2.1 and PLC-gamma1 inh -4.0.
For c1nc(NCCN2CCOCC2)c2sc3nc(N4CCOCC4)c4c(c3c2n1)CCC4 the results were NPR1 activator 13.6, PLCb3 inh -35.3, NPR2 activator 9.7 and PLC-gamma1 inh -28.8.
COC(=O)C(C(=O)OC)C1C=CCN(C(C)=O)C1 (stereo not drawn) was read as NPR1 activator 0.2, PLCb3 inh 0.1, NPR2 activator -0.8 and PLC-gamma1 inh 28.8*.
Cc1ncccc1C(=O)N1CCCC(c2cc(C(=O)Nc3ccc(C(C)(C)C)cc3)no2)C1 (stereo not drawn) was read as NPR1 activator 0.3, PLCb3 inh -1.2, NPR2 activator 7.3 and PLC-gamma1 inh 2.4.
For NC(=O)c1ccc(NC(=O)CSc2nc3ccccc3c(=O)n2CCCN2CCOCC2)cc1 the results were NPR1 activator -2.8, PLCb3 inh -5.5, NPR2 activator -0.4 and PLC-gamma1 inh -5.3.
For CN1CC(=O)N2[C@H](c3ccc4c(c3)OCO4)c3[nH]c4ccccc4c3C[C@@H]2C1=O the results were NPR1 activator 49.5*, PLCb3 inh -0.9, NPR2 activator 57.5* and PLC-gamma1 inh -4.1.
For CCOc1ccc(-c2nnc3ccc(SCC(=O)Nc4nc5ccc(C)cc5s4)nn23)cc1 the results were NPR1 activator -3.9, PLCb3 inh -16.6, NPR2 activator 0.8 and PLC-gamma1 inh -11.7.
`CCN(CC)S(=O)(=O)c1ccc2c(c1)c(=O)c(C(=O)NCCCN(C)c1ccccc1)cn2C` gave NPR1 activator -11.3, PLCb3 inh 0.3, NPR2 activator -2.3 and PLC-gamma1 inh -1.1.
CN(C)CCC(=O)c1ccc(Cl)cc1 was read as NPR1 activator 61.7*, PLCb3 inh 2.5, NPR2 activator -3.4 and PLC-gamma1 inh -1.2.
For COc1cccc(COC(=O)c2cc(S(=O)(=O)N3CCOCC3)ccc2Cl)c1OC the results were NPR1 activator 0.1, PLCb3 inh -6.7, NPR2 activator -1.4 and PLC-gamma1 inh 2.8.
Cc1ccc([C@@H]2[C@@H]3C(=O)N(c4ccccc4)C(=O)[C@@H]3[C@]3(C)C(=O)N(Cc4ccccn4)CC(=O)N23)o1 was read as NPR1 activator 4.1, PLCb3 inh -4.8, NPR2 activator 1.0 and PLC-gamma1 inh -1.5.
COC(=O)c1ccc(NC(=O)C2CC3CCC2C3)cc1 (stereo not drawn) was read as NPR1 activator -0.1, PLCb3 inh 0.8, NPR2 activator 2.2 and PLC-gamma1 inh 5.5.
`Cc1cc(C)n(CC2CC(=O)N(c3ccc(Cl)cc3)C2=O)n1` (stereo not drawn) gave NPR1 activator -6.7, PLCb3 inh -4.8, NPR2 activator -4.7 and PLC-gamma1 inh 5.3.
Screening COC(=O)c1cc(C(=O)Nc2nnc(CC(C)C)s2)cc([N+](=O)[O-])c1 returned NPR1 activator -0.9, PLCb3 inh 2.9, NPR2 activator 4.1 and PLC-gamma1 inh -0.1.
CC(=O)NC(CC(=O)NNC(=O)COc1c(C)cccc1C)c1ccccc1 (stereo not drawn) was read as NPR1 activator 2.4, PLCb3 inh 2.7, NPR2 activator 2.3 and PLC-gamma1 inh -1.7.
`Cc1c(N=C2C=CC(=O)c3ccccc32)c(=O)n(-c2ccccc2)n1C` gave NPR1 activator 73.1*, PLCb3 inh -7.5, NPR2 activator 3.1 and PLC-gamma1 inh -6.2.
Screening CC(C)CCNc1nc(-c2ccco2)c2c(c1C#N)CCCC2 returned NPR1 activator 20.5, PLCb3 inh -104.4, NPR2 activator 36.1* and PLC-gamma1 inh -94.7.
Screening Cc1cc(Br)c(NC(=O)COC(=O)CSc2nnc(-c3ccc(Cl)cc3)o2)c(Br)c1 returned NPR1 activator 60.1*, PLCb3 inh -1.1, NPR2 activator -12.4 and PLC-gamma1 inh 1.3.
CSc1ccccc1C(=O)Nc1cc([N+](=O)[O-])ccc1C was read as NPR1 activator -0.7, PLCb3 inh -2.3, NPR2 activator -1.4 and PLC-gamma1 inh 0.3.
CC12CCC(=O)N1C(C(=O)Nc1nc(-c3ccc(F)c(F)c3)cs1)CS2 (stereo not drawn) was read as NPR1 activator 42.9*, PLCb3 inh -9.2, NPR2 activator 2.5 and PLC-gamma1 inh -4.3.
For CCc1ccccc1NC(=O)CC(NCc1ccccc1)C(=O)O (stereo not drawn) the results were NPR1 activator 6.0, PLCb3 inh -3.0, NPR2 activator 0.8 and PLC-gamma1 inh -0.8.
NC(=O)c1cccc(-c2coc3c(C(=O)NC4CCCCC4)cccc23)c1 was read as NPR1 activator 29.9, PLCb3 inh -1.8, NPR2 activator 35.5* and PLC-gamma1 inh -2.7.
`CCCCn1cnc2c(c1=O)c1nc3ccccc3nc1n2Cc1ccc2c(c1)OCO2` gave NPR1 activator 51.6*, PLCb3 inh -8.7, NPR2 activator 52.3* and PLC-gamma1 inh 3.5.
For Cc1ccc(Nc2c(-c3cccnc3)nc3ccc(Br)cn23)cc1 the results were NPR1 activator 45.5*, PLCb3 inh -8.1, NPR2 activator 43.7* and PLC-gamma1 inh -2.7.

Screening results deposited in PubChem BioAssay by several laboratories.
